# Assay outcomes deposited in PubChem by several laboratories.
# PLK1 kinase inh: human PLK1 kinase inhibitors, primary screen, biochemical, TR-FRET; actives 0.53% (n = 97,000); Serine/threonine-protein kinase PLK1 (Homo sapiens), P53350; inhibition, % at 10 µM; recombinant PLK1 kinase, TR-FRET peptide phosphorylation;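 active = inhibition of 50% or more in the single-concentration screen; inactive = inhibition below 50%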;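 also: 0% = DMSO max control and 100% = H-89 dihydrochloride min control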
# Target sequence (P53350 whole entry, looked up): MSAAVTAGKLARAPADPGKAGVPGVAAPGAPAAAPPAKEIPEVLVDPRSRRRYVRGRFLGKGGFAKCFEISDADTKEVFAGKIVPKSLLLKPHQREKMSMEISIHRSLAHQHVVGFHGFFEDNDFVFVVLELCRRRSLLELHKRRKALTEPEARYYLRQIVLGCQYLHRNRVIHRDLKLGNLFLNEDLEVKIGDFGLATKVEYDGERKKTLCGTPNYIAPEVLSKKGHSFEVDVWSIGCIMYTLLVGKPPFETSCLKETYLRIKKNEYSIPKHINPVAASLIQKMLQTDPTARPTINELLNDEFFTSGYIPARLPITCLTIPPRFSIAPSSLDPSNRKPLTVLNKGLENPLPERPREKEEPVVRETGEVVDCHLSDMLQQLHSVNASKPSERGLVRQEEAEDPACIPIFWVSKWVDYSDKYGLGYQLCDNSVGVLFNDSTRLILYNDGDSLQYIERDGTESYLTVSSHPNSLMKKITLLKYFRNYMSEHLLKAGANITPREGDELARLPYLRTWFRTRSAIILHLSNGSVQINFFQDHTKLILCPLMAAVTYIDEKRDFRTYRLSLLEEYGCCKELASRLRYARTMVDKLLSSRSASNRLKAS
# IL1B cytotox: cytotoxicity in IL-1B stimulated HUVEC, primary screen, cytotoxicity control for IL-1B NFkB translocation project, imaging, Hoechst nuclear count, IL-1B stimulus | HUVEC cell count loss | AID 845, 2007 | cell count reduction, % at 2 µM | actives 0.41% (n = 94,000);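 active = cell count reduction more than 3 SD above the screen-wide mean, cut at about 70% in these data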;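 also: normalized per plate to untreated control cells as the no-loss baseline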
# PTK2B oligo ant: antagonists of Pyk2 self-association, primary screen, Q293 cells, FERM NanoBiT luminescence, HTS; Protein-tyrosine kinase 2-beta (Homo sapiens), Q14289; hits give low values; z-score (the deposit names both 25 µM and 10 µM); actives 0.83% (n = 99,000); AID 1347419, 2020;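 active = Z-score of -3 or lower, scaled per plate to the spread of control and sample wells; inactive = z-score above -3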;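 also: negative z-score means lost luminescence so less FERM oligomerization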
# NFkB transloc inh: inhibitors of IL-1B driven NFkB p65 nuclear import, primary screen, imaging, HUVEC, IL-1B stimulus, high-content imaging; inhibition, % at 2 µM; actives 0.43% (n = 94,000); HUVEC IL-1B NFkB p65 nuclear translocation imaging;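 active = inhibition above about 30% together with a positive call from visual inspection of the well image, limit read from the data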;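 also: nuclear over cytoplasmic p65 intensity ratio measured by imaging; 0% = IL-1B stimulated DMSO wells and 100% = unstimulated DMSO wells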
# IL1B NFkB pot: enhancers of NFkB p65 translocation in HUVEC – imaging, IL-1B stimulus, high-content imaging, primary screen; actives 0.3% (n = 94,000); AID 819, 2007; HUVEC IL-1B NFkB p65 nuclear translocation imaging; activation, % at 2 µM;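 active = activation above 40%, about the mean plus 3 SD, also judged a hit on visual image review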;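 also: percent activation is computed from the nuclear over cytoplasmic p65 intensity ratio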
# PLK1 PBD inh: Plk1 polo box domain binding inhibitors, primary screen, biochemical, fluorescence polarization; actives 0.13% (n = 97,000); Plk1 PBD phosphopeptide binding; Serine/threonine-protein kinase PLK1 (Homo sapiens), P53350; inhibition, %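 (tested at about 20 µM)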; AID 693, 2007; in the data active = inhibition above about 34%, passing the limit was not always enough
# * = called active by the depositor; · = no result shown. Most compounds without a hit are left out; they make up all but 2.2% or so of the library.
SMILES,PLK1 kinase inh,IL1B cytotox,PTK2B oligo ant,NFkB transloc inh,IL1B NFkB pot,PLK1 PBD inh
CCCCNC(=S)Nc1ccccc1F,-11,90*,-0.07,6,-6,12
OCCOCCn1c2ccccc2c2ccccc21,-14,17,0.31,-6,6,-4
CC1(C)Cc2c(sc3c2C2=NCCN2C=N3)CO1,57*,-35,-0.47,-13,13,11
O=C(c1ccc(O)cc1)c1ccc(Cl)cc1,-2,4,0.21,-26,26,20
Cc1cccc(NC(=O)CN(c2ccc(C(C)C)cc2)S(=O)(=O)c2c(C)nn(C)c2C)n1,-5,-4,·,-34,34,9
Cc1nc2cc(NS(=O)(=O)c3c(C)c(C)cc(C)c3C)ccc2s1,-10,-12,-3.8*,-32,32,-16
O=C(CCCN1C(=O)c2cccc3cccc(c23)C1=O)N1CCc2ccccc2C1,-5,-12,0.6,-4,4,-14
CCc1ccccc1NC(=O)CSc1nnc(Cn2nnc3ccccc32)n1C,-12,6,1.8,4,-4,-24
Clc1ccc(-c2noc(CCCOc3ccccc3)n2)cc1,-8,-10,0.89,84*,-84,5
CCOC(=O)Cc1csc(NC(=O)COc2ccc(N(C)S(=O)(=O)c3ccc(C)cc3)cc2)n1,6,-9,-3.9*,-7,7,6
CC(Cc1cccs1)NC(=O)Nc1ccc(Cl)c(Cl)c1 (configuration not stated),1,-28,-2.2,-9,9,-13
Fc1ccc(-n2nnnc2-c2cnc(-c3cccs3)nc2C(F)(F)F)cc1,-14,·,-3.7*,·,·,-6
O=c1[nH]cnc2scc(-c3ccccc3)c12,68*,·,0,·,·,15
COC(=O)c1c(NC(=O)CN2C(=O)C(=O)N(CC(C)C)C2=O)sc2c1CCCCC2,·,·,0.36,·,·,·
COc1ccc(-c2[nH]c(-c3ccc(C(=O)O)cc3)nc2-c2ccccc2)cc1,-22,11,-1.4,64*,-64,8
O=C(NC1CCCC1)C(c1ccccc1)N(Cc1ccc2c(c1)OCO2)C(=O)Cc1cccs1 (configuration not stated),-11,-18,-3.1*,8,-8,-19
C=CCSc1nc(N)c(C#N)c(-c2ccc(C)cc2)c1C#N,-14,31,-3.5*,-5,5,0
CS(=O)(=O)Nc1ccc2c(c1)C(=O)OC2,-5,-11,0.02,-58,57*,-1
c1ccc(Oc2cccc(OCCCCSc3ncccn3)c2)cc1,-13,10,-3.3*,5,-5,-19
Cc1nnc(NC(=O)c2ccccc2C(=O)O)s1,-9,-3,0.78,9,-9,5
Cn1nc(C(F)(F)F)c(C(=O)Nc2ccc(F)cc2F)c1Sc1ccc(C(F)(F)F)cc1,-3,-11,-0.7,-3,3,-44
Cc1ccc2nc(SC(C)C(=O)Nc3cccc([N+](=O)[O-])c3)[nH]c2c1 (configuration not stated),·,·,-1.3,·,·,·
O=c1[nH]ncc2c3ccccc3n(Cc3ccc(F)cc3)c12,52*,-12,-0.73,8,-8,1
CCOC(=O)c1nnn(-c2ccccc2)c1C,0,-20,0.07,-18,18,-20
Cc1cc(C(=O)N2CCN(Cc3ccccc3)CC2)on1,-9,16,·,-32,32,0
SMILES,PLK1 kinase inh,IL1B cytotox,PTK2B oligo ant,NFkB transloc inh,IL1B NFkB pot,PLK1 PBD inh
O=S(=O)(C/C(=C/CO)S(=O)(=O)c1ccccc1)c1ccccc1,-8,3,-0.78,51*,-51,3
CCN1CCN(CCNC(=O)C2CCCN(Cc3nc(-c4cccc(Cl)c4)oc3C)C2)CC1 (configuration not stated),57*,·,·,·,·,-3
CCOC(=O)c1nn(-c2cccc(OC)c2)c(-c2ccccc2)c1C(=O)c1ccccc1,-1,-12,-4.2*,-2,2,-25
COc1ccc(-c2csc(NC(=O)C3CCCCN3S(=O)(=O)c3ccccc3)n2)cc1 (configuration not stated),-4,5,-3.4*,8,-8,3
COc1ccc(S(=O)(=O)Cc2ccc(C(=O)N3CCN(c4ccccn4)CC3)o2)cc1,66*,·,·,·,·,-15
CN(C)S(=O)(=O)c1ccc(C(=O)Nc2ccc(F)cc2F)cc1,66*,·,·,·,·,-8
Cn1c(-c2sc3ccccc3c2Cl)n[nH]c1=S,-10,-15,2,-10,10,-1
Cc1ccc(OCC(=O)Nc2oc(-c3ccccc3)c(-c3ccccc3)c2C#N)cc1,-12,-3,-1.3,-8,8,35
Cc1cccc(Cn2c(N3CCc4ccccc4C3)nc3c2c(=O)[nH]c(=O)n3C)c1,-3,-12,-0.43,18,-18,17
O=C(CNS(=O)(=O)c1ccccc1)NCc1ccccn1,-8,-30,0.19,-4,4,8
CC1C/C(=N/O)C(C)CN1 (configuration not stated),53*,-55,0.38,-15,15,-2
CCOC(=O)CSC1=C(C#N)C(c2ccco2)C(C(=O)Nc2cccc(C(F)(F)F)c2)=C(C)N1 (configuration not stated),-21,9,0.87,-1,1,11
Cc1csc(NC(=O)CSc2nnc(-c3ccoc3C)n2Cc2ccco2)n1,-6,6,0.11,-5,5,13
CCOc1ccc(OCCSc2nnnn2-c2ccccc2)cc1,-4,-7,-4.1*,0,0,-4
CCCc1oc(C(=O)O)cc1CN1CCCC1,-2,0,0,-25,25,22
CCCCNC(=S)NNC(=O)c1nn(C)cc1Cl,-9,-6,-0.72,2,-2,-2
